Whole data set: some 18,000 sequences, median “log2 normalized intensity” near 0.36, cut for the highest 2% near 7.3. Many of the other results were omitted from the sample, so the highest values are more common in it than they were.

The assay has as its target T1, HNF4alpha8 (COS-7 nuclear extract) (Homo sapiens, UniProt P41235-5 1-452).
T1 sequence: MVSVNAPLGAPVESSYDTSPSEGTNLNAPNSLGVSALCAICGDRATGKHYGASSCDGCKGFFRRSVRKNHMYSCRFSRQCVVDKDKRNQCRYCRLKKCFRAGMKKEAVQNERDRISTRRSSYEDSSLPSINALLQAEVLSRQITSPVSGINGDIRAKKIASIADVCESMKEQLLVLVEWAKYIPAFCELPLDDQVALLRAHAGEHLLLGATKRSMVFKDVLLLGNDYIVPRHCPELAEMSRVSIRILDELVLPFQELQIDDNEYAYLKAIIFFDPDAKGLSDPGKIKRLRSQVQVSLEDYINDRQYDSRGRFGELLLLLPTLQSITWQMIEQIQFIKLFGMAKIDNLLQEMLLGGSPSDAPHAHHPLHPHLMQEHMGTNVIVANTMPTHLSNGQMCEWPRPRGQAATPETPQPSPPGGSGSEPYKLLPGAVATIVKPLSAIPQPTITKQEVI
The experiment in a line: protein-binding microarray; COS-7 nuclear extract on double-stranded Agilent 4x180k PBM; binding buffer, salt, pH and temperature not given in the material; high values mean tight binding. To be noted: chain copies: 2; label: 3' end of strand 1 on the slide; dsDNA, one strand shown. Put shortly:
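Nuclear extracts from COS-7 cells expressing a transiently transfected human HNF4α isoform were put on a custom Agilent SurePrint G3 4x180k array carrying ~44,000 double-stranded ~60-nt test sequences in quadruplicate. Imaging used an Agilent G2565CA scanner at 2-µm resolution. Binding signal is the background-corrected, normalized gProcessedSignal from Agilent software.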
With “CCTTTGGACTGTGACCCCACCTCTCAGACAGCCTAGGGAGATTAGAGTATCGGTCGA”, the binding signal is 5.4 log2 normalized intensity.
For “TAGAAGCAGTGGGACAAAGGTCACAGGAAAGCCTAGGGAGATTAGAGTATCGGTCGA” the value was 5.05 log2 normalized intensity; for “CTTACGGCCCTGTGGTGTTCGCTAAGATGTGCCTAGGGAGATTAGAGTATCGGTCGA”, 0.705 log2 normalized intensity; for “CCTTTGAGGAGGCCTTTCCTGACCCCTCCTGCCTAGGGAGATTAGAGTATCGGTCGA”, 4.78 log2 normalized intensity.
For “AGATCTGGATATGCCTGGGGTTCCAGTTACGCCTAGGGAGATTAGAGTATCGGTCGA” the value was 0.546 log2 normalized intensity; for “AAAGGGACTCATCTCCAAACGAGACTTTGGGCCTAGGGAGATTAGAGTATCGGTCGA”, 2.23 log2 normalized intensity; for “AGAGGGGGTTTGTTTTTTGCCCTTTGTACCGCCTAGGGAGATTAGAGTATCGGTCGA”, 8.63 log2 normalized intensity.
On to “GGGTTTGTTTTTTGCCCTTTGTACCCACACGCCTAGGGAGATTAGAGTATCGGTCGA”, for which the binding signal amounted to 8.41 log2 normalized intensity.
The result for “CCAATTATTGCGAGTTTAGGAGGGTTCCTGGCCTAGGGAGATTAGAGTATCGGTCGA” reads -0.0269 log2 normalized intensity; that for “TAGATAAGAGCTGAGGAAGTGCTGACCTTTGCCTAGGGAGATTAGAGTATCGGTCGA”, 6.57 log2 normalized intensity; that for “AAGTTCATGGAAAGTTTCACTTTCTCTTATGCCTAGGGAGATTAGAGTATCGGTCGA”, 0.0777 log2 normalized intensity.
For “AGTTATATCTTACCTCCTTCTCCCCCATGCGCCTAGGGAGATTAGAGTATCGGTCGA” the value was 4.73 log2 normalized intensity; for “GGAAAGAACAGGTCAAAGGTCAGTTTCTTTGCCTAGGGAGATTAGAGTATCGGTCGA”, 7.69 log2 normalized intensity; for “GAGCAGCACTTTTGGAGTTTGACCTGGAGCGCCTAGGGAGATTAGAGTATCGGTCGA”, 6.24 log2 normalized intensity.
On to “TCAATGGCCCCAGTGCACGTGCATGAGGCCGCCTAGGGAGATTAGAGTATCGGTCGA”, for which the binding signal was determined as -0.475 log2 normalized intensity.
Regarding “ATGGACTTTGAAGGAGATTCCTGTGTCAGCGCCTAGGGAGATTAGAGTATCGGTCGA”, the binding signal was 1.23 log2 normalized intensity.
Turning to “GACCATCACCACTTCAAGCTTGGTATGCTTGCCTAGGGAGATTAGAGTATCGGTCGA”, the binding signal turned out to be -0.696 log2 normalized intensity.
The result for “CTTTGCCCTCCCTAAATCCAGAGGTATTTGGCCTAGGGAGATTAGAGTATCGGTCGA” reads 2.04 log2 normalized intensity; that for “GTGAACTTTGCCCTCTCTTTCTGGAACCTAGCCTAGGGAGATTAGAGTATCGGTCGA”, 5.67 log2 normalized intensity.
For the sequence “CTTCCACCCACTTTATCTTCTATAGGAATTGCCTAGGGAGATTAGAGTATCGGTCGA”, the binding signal was found to be 0.738 log2 normalized intensity.
Turning to “AGAGGAAGATCTTTTTGATGACTTTGTAGGGCCTAGGGAGATTAGAGTATCGGTCGA”, the binding signal came to 0.915 log2 normalized intensity.
For “GCCTCCATTAATTAACCTTTGAGCTGGGTGGCCTAGGGAGATTAGAGTATCGGTCGA” the value was 5.22 log2 normalized intensity.
For “GAGGAGACCTTTGGATATCATATCATCTTCGCCTAGGGAGATTAGAGTATCGGTCGA” the value was 2.39 log2 normalized intensity.
In the case of “CAGCAAGCATTAATCCCTGAGCCTGGACCTGCCTAGGGAGATTAGAGTATCGGTCGA”, the binding signal stood at 2.58 log2 normalized intensity.
Regarding “ACTTTGACCTAGAAGCCAGGGACCAGGAAGGCCTAGGGAGATTAGAGTATCGGTCGA”, the binding signal came to -0.796 log2 normalized intensity.
With “GGCATTAATTCTTCTTTGAAAGTTTGGTGGGCCTAGGGAGATTAGAGTATCGGTCGA”, the binding signal was 1.65 log2 normalized intensity.
The result for “TCTTAGGAAAGAACAGGTCAAAGGTCAGTTGCCTAGGGAGATTAGAGTATCGGTCGA” reads 9.61 log2 normalized intensity; that for “TGAGGGGACAAAGTTCGTGGAAAGTGGAAGGCCTAGGGAGATTAGAGTATCGGTCGA”, 3.11 log2 normalized intensity.
For “CATTCTACCCCTGTGGTTGACCTTTAGTCTGCCTAGGGAGATTAGAGTATCGGTCGA” the value was 8.33 log2 normalized intensity.
With “TGAGCACATTCTTCAATATCAGTGGCACTCGCCTAGGGAGATTAGAGTATCGGTCGA”, the binding signal came out at 0.295 log2 normalized intensity.
Turning to “TGAATCCTCTTTGAGTCTGGTGTTCTCTTGGCCTAGGGAGATTAGAGTATCGGTCGA”, the binding signal came to 1.65 log2 normalized intensity.
For “ATGCCCAAATGAATAATCCCCTCCTGGACTGCCTAGGGAGATTAGAGTATCGGTCGA” the value was 3.33 log2 normalized intensity.
For the sequence “TCCAACCTGTTCTTTTGAGCTGTGGTTAAGGCCTAGGGAGATTAGAGTATCGGTCGA”, the binding signal is 1.73 log2 normalized intensity.
For “TTAATACTTTGGAACTCAGTTAATGTACAGGCCTAGGGAGATTAGAGTATCGGTCGA”, the binding signal came out at 1.59 log2 normalized intensity.
Take “TTCATCCCCACCCCCACTGCCTGACCCCAAGCCTAGGGAGATTAGAGTATCGGTCGA”: the binding signal came to 7.49 log2 normalized intensity.
For the sequence “GTGCACTTTGACCCTGCTGTAGTGTGTAAGGCCTAGGGAGATTAGAGTATCGGTCGA”, the binding signal came out at 5.69 log2 normalized intensity.
The result for “AGTGTTTCAAAGGAGTGTCTTTCTCCTTGAGCCTAGGGAGATTAGAGTATCGGTCGA” reads 1.38 log2 normalized intensity; that for “ATGTGCCCTTTGGACAGAAATATCAGCAAGGCCTAGGGAGATTAGAGTATCGGTCGA”, 3.43 log2 normalized intensity.
In the case of “AAAATACCTGGAAGTATTTATTGAGCACACGCCTAGGGAGATTAGAGTATCGGTCGA”, the binding signal worked out at -0.121 log2 normalized intensity.
The result for “AAGACAGGGGCTATTTCTGACCTTTGCACCGCCTAGGGAGATTAGAGTATCGGTCGA” reads 10.2 log2 normalized intensity; that for “ACCTTTGACCCTTCTCTGGGAGAAAGGGAGGCCTAGGGAGATTAGAGTATCGGTCGA”, 3.86 log2 normalized intensity; that for “CTTCCAGTCCACAGTCCAGTGACTATCTGCGCCTAGGGAGATTAGAGTATCGGTCGA”, 1.02 log2 normalized intensity.
For “CAATCCAGAAGGCGCTGAACTTTGCCTTGTGCCTAGGGAGATTAGAGTATCGGTCGA” the value was 5.04 log2 normalized intensity; for “CCAGGCTGATTTAGCTATTTGACCTTCGGCGCCTAGGGAGATTAGAGTATCGGTCGA”, 5.84 log2 normalized intensity.
For the sequence “AGCAGCATAAAGGACTTTCAACCCTGTGATGCCTAGGGAGATTAGAGTATCGGTCGA”, the binding signal was 3.89 log2 normalized intensity.
With “GACCAGCGTGTGGCGCCATTTCAGGTCCACGCCTAGGGAGATTAGAGTATCGGTCGA”, the binding signal came out at 1.74 log2 normalized intensity.
Consider “AGCATATTTGGCCACATCCTGTCTCCTTTAGCCTAGGGAGATTAGAGTATCGGTCGA”, for which the binding signal amounted to 1.11 log2 normalized intensity.
The result for “GTGGGAGAGCAAGGGTCAAGGGTCATTTGTGCCTAGGGAGATTAGAGTATCGGTCGA” reads 7.65 log2 normalized intensity; that for “TGGGGTCTCGCTGCTTCGGCCTTTGACCTCGCCTAGGGAGATTAGAGTATCGGTCGA”, 8.46 log2 normalized intensity.
For “GTTACCTTGGGGTCAAAGTACATCCCCTAAGCCTAGGGAGATTAGAGTATCGGTCGA” the value was 7.38 log2 normalized intensity.
For “TAAGCTACTGAAAATGACCTTTGTTCCCTGGCCTAGGGAGATTAGAGTATCGGTCGA” the value was 9.03 log2 normalized intensity; for “GGAGGACTTTGGAATGGCAGTGCTTGTCCAGCCTAGGGAGATTAGAGTATCGGTCGA”, 2.52 log2 normalized intensity; for “CTTTTGAGTTTCTACCATAGACCCTGTTGGGCCTAGGGAGATTAGAGTATCGGTCGA”, 0.898 log2 normalized intensity.
As for “AATGTGTGTTCTGCTGCCATTGGATGGAATGCCTAGGGAGATTAGAGTATCGGTCGA”, the binding signal is 1.51 log2 normalized intensity.

The values are drawn from paper PMC10726135, “HNF4α isoforms regulate the circadian balance between carbohydrate and lipid metabolism in the liver”.
